Molecules are shown by their SMILES. Active and inactive are the calls of the source. How the source made its calls: active means hit-call score of the fitted dose curve at least 0.9, where 1 is the maximum; inactive means score below 0.9.

Data on 39 compounds can be found in PubChem BioAssay (EPA / NIEHS).

This assay can be described thus: ATG_ERE_CIS: Attagene CIS-FACTORIAL HepG2 Assay for Estrogen Response Element (ERE) (AID 2282940). Particulars: HepG2 ERE cis-reporter, Attagene RNA transcript; actives raise or lower the signal. Here is the method:
ATG_CIS is a cell-based, multiplexed-readout assay that uses HepG2, a human liver cell line, with measurements taken at 24 hours after chemical dosing in a 24-well plate.ATG_ERE_CIS is one of 52 assay component(s) measured or calculated from the ATG_CIS assay. It is designed to make measurements of mRNA induction, a form of inducible reporter, as detected with fluorescence intensity signals by Reverse transcription polymerase chain reaction (RT-PCR) and Capillary electrophoresis technology.Data from the assay component ATG_ERE_CIS was analyzed into 1 assay endpoint. This assay endpoint, ATG_ERE_CIS, was analyzed with bidirectional fitting relative to DMSO as the negative control and baseline of activity. Using a type of inducible reporter, measures of mRNA for gain or loss-of-signal activity can be used to understand the reporter gene at the transcription factor-level as they relate to the gene ESR1. Furthermore, this assay endpoint can be referred to as a primary readout, because this assay has produced multiple assay endpoints where this one serves a reporter gene function. To generalize the intended target to other relatable targets, this assay endpoint is annotated to the nuclear receptor intended target family, where the subfamily is steroidal.
Human liver HepG2 cells are transiently transfected with multiple reporter transcription units (MRTUs) in 6-well plates using FuGene 6 reagent (Roche; 3 ml FuGene/1 mg DNA). The MRTU constructs are regulated by a cis-regulating element (promoter). […] A major difference between the CIS and TRANS system is that in CIS activities of endogenous TFs are measured, whereas the TRANS assay evaluates changes in activities of exogenous, chimeric NR-Gal4 proteins. […] At the end of 24 hour incubation, total RNA was isolated using TriZol reagent (Invitrogen). The isolated RNA is then reverse-transcribed using oligo(dT) primer and Mo-MLV reverse transcriptase (Invitrogen) with DNAse I (Ambion) treatment for 30 min. The one-tenth of the produced cDNA was amplified by PCR using Taq DNA polymerase (Invitrogen) and two reporter sequence-specific primers. The PCR products were fluorescently labeled by primer extension with 6-arboxyfluorescein (6-FAM) 5'-labeled reporter sequence-specific primer (2 min at 95 C, 20 s at 68 C and 10 min at 72 C) and these products were digested with 5U of HpaI (New England Biolabs) for 2h at 37 C. The fragments were purified using Qiaquick PCR columns (Qiagen), analyzed on an ABI 3130xL genetic analyzer (Applied Biosystems) with peak positions identified by using a set of X-rhodamine (ROX)-labeled MapMarker1000 molecular weight standards (BioVentures). The raw capillary electrophoresis data was processed using Attagraph software (Attagene).
In the case of `CCCCCOC(=O)COc1cc(N2C(=O)C3=C(CCCC3)C2=O)c(F)cc1Cl`, the result was inactive.

As to `CCN(CC)C(=O)c1cccc(C)c1`, the compound was called inactive.

For `CCCN(CCC)C(=O)SCC`, the call was inactive.

As to `CC(=O)[C@H]1CC[C@H]2[C@@H]3CCC4=CC(=O)CC[C@]4(C)[C@H]3CC[C@]12C`, the AC50 (usually the concentration at which the activity in the assay is half-maximal) is 1.27 µM (active) [middle of 4 runs].

Consider `COC(=O)c1ccccc1S(=O)(=O)NC(=O)Nc1nc(OC(F)F)cc(OC(F)F)n1`, for which the outcome was inactive.

With `COc1c(Cl)ccc(Cl)c1C(=O)O`, the call was inactive.

On to `CSC(=O)c1cccc2nnsc12`, for which the call was inactive.

As for `CCC(O)=C1C(=O)CC(C(=O)O)CC1=O` (centres undefined), the result was inactive.

With `CC1(C)C(C=C(Cl)Cl)C1C(=O)OCc1cccc(Oc2ccccc2)c1` (centres undefined), the AC50 is 21.3 µM (active).

As to `CCOC(=O)NCCOc1ccc(Oc2ccccc2)cc1`, the AC50 is 12.6 µM (active).

Take `OB(O)O`: the outcome was inactive.

As to `COC(=O)c1cccc(C)c1S(=O)(=O)NC(=O)Nc1nc(OCC(F)(F)F)nc(N(C)C)n1`, the compound was classed as inactive.

`O=C(c1ccc(O)cc1O)c1ccc(O)cc1O`: the AC50 is 843 nM (active) [middle of 4 runs].

Consider `CN(C)C(=O)Nc1ccc(Cl)c(Cl)c1`, for which the outcome was inactive.

On to `c1ccc2[nH]c(-c3cscn3)nc2c1`, for which the call was inactive.

In the case of `COC(=O)c1ccccc1C(=O)O`, the outcome was inactive.

In the case of `CCCCC(CC)CN1C(=O)C2C3C=CC(C3)C2C1=O` (centres undefined), the compound was called inactive.

As to `CCCCOC(=O)C(C)Oc1ccc(Oc2ccc(C(F)(F)F)cn2)cc1` (centres undefined), the call was inactive.

Regarding `CCSC(=O)N(CC(C)C)CC(C)C`, the call was inactive.

Regarding `CCN(Cc1c(F)cccc1Cl)c1c([N+](=O)[O-])cc(C(F)(F)F)cc1[N+](=O)[O-]`, the AC50 was 1.81 µM (active).

Turning to `N#CSCSc1nc2ccccc2s1`, the result was inactive.

With `CCOC(=O)C(C)Oc1ccc(Oc2cnc3cc(Cl)ccc3n2)cc1` (centres undefined), the compound was called inactive.

For `Cc1nn(C)c(Oc2ccccc2)c1C=NOCc1ccc(C(=O)OC(C)(C)C)cc1`, the compound was classed as inactive.

Take `COC(=O)c1c(Cl)nn(C)c1S(=O)(=O)NC(=O)Nc1nc(OC)cc(OC)n1`: the outcome was inactive.

With `C#CCOC(=O)[C@@H](C)Oc1ccc(Oc2ncc(Cl)cc2F)cc1`, the compound was classed as inactive.

For the compound `CC(=O)S[C@@H]1CC2=CC(=O)CC[C@]2(C)[C@H]2CC[C@@]3(C)[C@@H](CC[C@@]34CCC(=O)O4)[C@H]12`, the compound was classed as inactive.

Regarding `O=C(O)C1(C(=O)Nc2ccc(Cl)cc2Cl)CC1`, the compound was classed as inactive.

For the compound `CCCN(CCC)c1c([N+](=O)[O-])cc(C(F)(F)F)c(N)c1[N+](=O)[O-]`, the compound was classed as inactive.

Turning to `O=C(O)c1ccccc1`, the outcome was inactive.

`CCCOC(=O)c1ccc(C(=O)OCCC)nc1`: the result was inactive.

Consider `CC(C)CCCCCCc1ccc(O)cc1`, for which the AC50 was 644 nM (active) [middle of 4 runs].

Consider `CCCCOC(=O)[C@@H](C)Oc1ccc(Oc2ccc(C(F)(F)F)cn2)cc1`, for which the AC50 is 59.1 µM (active).

In the case of `O=C(Nc1ccc([N+](=O)[O-])cc1Cl)c1cc(Cl)ccc1O`, the compound was classed as inactive.

Regarding `COC(=O)c1ccc(CNS(C)(=O)=O)cc1S(=O)(=O)NC(=O)Nc1nc(OC)cc(OC)n1`, the result was inactive.

Take `COCCO`: the compound was classed as inactive.

Turning to `O=C(c1ccccc1)C1CCCCC1`, the AC50 is 17.4 µM (active) [middle of 4 runs].

Turning to `CCOC(=O)COc1cc(-n2ncc(C(F)(F)F)c(C)c2=O)c(F)cc1Cl`, the outcome was inactive.

As to `C[C@]12CC[C@@H]3c4ccc(O)cc4C[C@@H](CCCCCCCCCS(=O)CCCC(F)(F)C(F)(F)F)[C@H]3[C@@H]1CC[C@@H]2O` (some centres undefined), the compound was classed as inactive.

Take `COc1nc(C)nc(NC(=O)NS(=O)(=O)c2ccccc2OCCCl)n1`: the compound was classed as inactive.
